Active and inactive are the calls of the source. The rule behind the calls is not given here.
Target: Pantothenate synthetase (Mycobacterium tuberculosis (strain ATCC 25618 / H37Rv)) (UniProt P9WIL5)
Experiment: Coupled enzyme confirmation of inhibitors against recombinant Mtb PanC (AID 375);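 note: 0% = full reaction with vehicle and 100% = no enzyme background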
Details: coupled enzyme assay; at 10 µM, hits give high values

Pantothenate synthetase (Mycobacterium tuberculosis (strain ATCC 25618 / H37Rv)), sequence (P9WIL5 whole entry, looked up): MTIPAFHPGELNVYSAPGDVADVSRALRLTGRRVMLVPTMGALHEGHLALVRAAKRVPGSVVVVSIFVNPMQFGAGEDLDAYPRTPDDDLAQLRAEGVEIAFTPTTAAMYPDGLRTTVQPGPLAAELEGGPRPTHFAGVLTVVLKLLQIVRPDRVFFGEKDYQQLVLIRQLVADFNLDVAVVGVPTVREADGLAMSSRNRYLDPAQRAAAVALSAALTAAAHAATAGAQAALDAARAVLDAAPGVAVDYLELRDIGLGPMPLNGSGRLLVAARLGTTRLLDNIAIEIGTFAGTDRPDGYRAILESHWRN

Row | Compound | inhibition
1 | CCN(C(=O)c1c(OC)cccc1OC)c1nnc(-c2cccnc2)s1 | 0% (inactive)
2 | OCC#CCSc1nnc(-c2ccccc2Br)o1 | 0% (inactive)
3 | Cc1nn(-c2ccc(F)cc2)c2sc(C(=O)OCC(=O)N3CCC(C)CC3)cc12 | 0% (inactive)
4 | O=C1OC2(c3ccccc3)C3CCCC2C13 | 3% (inactive)
5 | Cc1ccc(Nc2cc(C)nc3ncnn23)c(Cl)c1 | 0% (inactive)
6 | O=S(=O)(c1ccc(Br)s1)N1CCN(c2ccccc2)CC1 | 0% (inactive)
7 | NS(=O)(=O)c1cc2c(cc1Cl)NC(C(Cl)Cl)NS2(=O)=O (stereo not given) | 2% (inactive)
8 | Cc1nnc2c3ccccc3c(-c3ccccc3)nn12 | 0% (inactive)
9 | Cc1ccc(CCNC(=O)Cn2cccc2)cc1 | 0% (inactive)
10 | Cn1c(=O)c2c(nc(SCCOc3ccc4ccc(=O)oc4c3)n2C)n(C)c1=O | 0% (inactive)
11 | COc1ccc(Cc2noc(-c3ccc(C)cc3)n2)cc1 | 0% (inactive)
12 | O=S(=O)(c1ccc(Br)s1)N1CCCCC1 | 0% (inactive)
13 | CCOc1cc(-c2nc(-c3ccc(C)nc3OCC)no2)cc(OCC)c1OCC | 0% (inactive)
14 | O=S(=O)(c1ccc(F)c(Cl)c1)N1CCCC1 | 0% (inactive)
15 | NC(=O)C(Cc1ccccc1)NS(=O)(=O)c1ccc(N2CCCC2=O)cc1 (stereo not given) | 0% (inactive)
16 | O=C(OC1CCc2ccccc2C1=O)c1ccccc1O (stereo not given) | 0% (inactive)
17 | COCc1nnc(NC(=O)c2ccc(S(=O)(=O)N(C)c3ccccc3)cc2)o1 | 0% (inactive)
18 | c1ccc(-c2nnc(-c3ccco3)n2-c2ccccc2)cc1 | 0% (inactive)
19 | Cn1nnnc1SCC(=O)NC1CCCCC1 | 0% (inactive)
20 | Cc1ccc2nc(NCCCN3CCOCC3)c(C=NCCCN3CCOCC3)c(=O)n2c1 | 0% (inactive)

Row | Compound | inhibition
21 | O=C(NC1CCCCC1)n1c(=O)oc2ccc(Cl)cc21 | 5% (inactive)
22 | CCOc1cc(C2/C(=C(/O)c3ccc(OC(C)C)cc3)C(=O)C(=O)N2CCCOC)ccc1O (stereo not given) | 0% (inactive)
23 | CCN(CC)c1ccc2cc(-c3nc4ccccc4[nH]3)c(=O)oc2c1 | 0% (inactive)
24 | Cc1cc(NS(=O)(=O)Cc2ccccc2)cc(C)c1OCC(=O)N1CCOCC1 | 4% (inactive)
25 | COc1ccc(-c2ccc(-c3noc(-c4ccccc4)n3)c(OC)n2)cc1 | 3% (inactive)
26 | Cc1cccc(OCCNC(=O)c2ncn[nH]2)c1 | 0% (inactive)
27 | COc1cccc(C2C(C(=O)c3cc4ccccc4o3)=C(O)C(=O)N2CCN(C)C)c1OC (stereo not given) | 1% (inactive)
28 | Cn1cc(CC(=O)Nc2cccc(C#N)c2)c2ccccc21 | 6% (inactive)
29 | CCOC(=O)/N=C(/NC(=O)Nc1ccc(C(=O)OCC)cc1)OC | 0% (inactive)
30 | O=C1CC2CS(=O)(=O)CC2N1c1ccc(Oc2ccccc2)cc1 (stereo not given) | 0% (inactive)
31 | O=C(Nc1ccccc1-c1nc2ccccc2o1)c1ccc2c(c1)OCCO2 | 5% (inactive)
32 | O=C(CN1CCN(c2cccc(Cl)c2)CC1)N1CCCC1 | 4% (inactive)
33 | Cc1ccc(-c2nnc(SCC(=O)N3c4ccccc4NC(=O)C3(C)C)n2N)cc1 | 1% (inactive)
34 | Cc1cccc(-n2c(SCc3cc(=O)n4ccsc4n3)nc3ccccc32)c1 | 0% (inactive)
35 | CC(C)CNS(=O)(=O)c1ccc(CCC(=O)NCc2ccco2)cc1 | 2% (inactive)
36 | Cc1ccc(OCc2nnc(SCC(=O)Nc3ccc4c(c3)OCO4)n2C)cc1 | 0% (inactive)
37 | COC(=O)c1ccccc1NC(=O)CN1CCC(n2nnc3cc(F)ccc32)CC1 | 0% (inactive)
38 | Cc1cccc(-n2ncc(C#N)c2N)c1 | 1% (inactive)
39 | O=C(NCC1CCCO1)C1CC(c2ccc(Cl)c(Cl)c2)=NO1 (stereo not given) | 0% (inactive)
40 | CN(C)CCOC(=O)C(c1ccccc1)C1(O)CCCC1 (stereo not given) | 5% (inactive)
